High-throughput results from PubChem BioAssay.
VP16 counter – Gal4-VP16 reporter inhibition counter-screen | hit rate 3.5% among 310,000 | Potency, µM (highest dose often 53.6 µM), without a hit: at the top dose activity, negative = inhibition, most hits filed as inhibitors | Drosophila S2 Gal4-VP16 UAS-luciferase, luminescence, 20 h | AID 2546;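 further: Gal4-VP16 expression switched on by copper sulfate through the metallothionein promoter; nearly all actives have a fitted effect of over 50% in size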
DT40 TDP1 CPT – DT40-hTDP1 cell growth loss with CPT. Potency, µM (highest dose often 46.2 µM), without a hit: at the highest dose activity change, negative = growth inhibition, actives largely listed as inhibitors. hit rate 12% among 420,000. chicken DT40 Tdp1-/-;hTDP1 cells + 20 nM CPT, ATP luminescence, 48 h; further: nearly all actives have a fitted effect of over 55% in size
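Chicken DT40 Tdp1-/- cells complemented with human TDP1, 400 cells/well, exposed to compounds plus 20 nM camptothecin for at least 48 h at 37 C; viability read as ATP content by CellTiter-Glo luminescence.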
RORg inh – inhibitors of mouse ROR gamma transcriptional activity; hit rate 5.4% among 310,000; Drosophila S2 Gal4-RORgamma UAS-luciferase reporter, 20 h; Potency, µM (series often up to 53.6 µM), for the others: at the highest dose activity change, negative = inhibition, hits mostly inhibitors; AID 2551; P51450; further: nearly all actives have a fitted effect of over 60% in size
Target sequence (P51450 whole entry, looked up, the tested form may be a part): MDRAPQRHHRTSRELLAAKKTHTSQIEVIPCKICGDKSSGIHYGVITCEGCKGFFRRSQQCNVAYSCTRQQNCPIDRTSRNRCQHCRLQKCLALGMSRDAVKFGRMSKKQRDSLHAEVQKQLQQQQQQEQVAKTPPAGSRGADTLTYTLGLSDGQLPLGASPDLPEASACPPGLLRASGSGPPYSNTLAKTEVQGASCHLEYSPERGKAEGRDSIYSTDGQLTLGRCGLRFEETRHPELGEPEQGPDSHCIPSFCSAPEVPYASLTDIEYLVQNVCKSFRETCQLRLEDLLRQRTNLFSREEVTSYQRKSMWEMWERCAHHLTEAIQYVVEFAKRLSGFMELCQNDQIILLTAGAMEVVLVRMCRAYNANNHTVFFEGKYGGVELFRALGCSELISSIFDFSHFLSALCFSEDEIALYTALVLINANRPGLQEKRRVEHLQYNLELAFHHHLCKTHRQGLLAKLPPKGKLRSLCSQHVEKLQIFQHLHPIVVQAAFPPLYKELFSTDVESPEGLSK
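Read-out: Photinus luciferase luminescence; inhibitors lower reporter signal. Insect Schneider cells with Gal4-ROR gamma fusion under metallothionein promoter, UAS reporter; 700 uM final copper sulfate induction, 20 hr, ambient temperature.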
ELG1 DNA repair – inhibitors of ELG1-dependent DNA repair in HEK293T cells; hit rate 2.3% among 330,000; Potency, µM (series often up to 46.1 µM), for the others: top-dose activity change, negative = inhibition, most hits filed as inhibitors; HEK293T ELG1-luciferase reporter, luminescence, 16 h; DNA damage induced by 5-fluorouridine; AID 504467; further: nearly all actives have a fitted effect of over 55% in size
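Step one: seed 2,000 cells per well. Step two: pin-transfer compound or DMSO alongside 5-fluorouridine. Step three: incubate 16 hr, 37 °C, 5% CO2. Step four: add ONE-Glo, wait 30 min, read luminescence.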
TDP1 cell noCPT – qHTS for Inhibitors of human tyrosyl-DNA phosphodiesterase 1 (TDP1): qHTS in cells in absence of CPT; hit rate 15% among 420,000; DT40 Tdp1-/- hTDP1 cells, no CPT, ATP luminescence, 48 h; Potency, µM (doses to about 46.2 µM), for inactives: top-dose activity change, negative = growth inhibition, hits mostly inhibitors; further: nearly all actives have a fitted effect of over 55% in size
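Camptothecin absent (DMSO only). Human TDP1-complemented DT40 knockout cells, 400 cells/well, 37 °C for minimum 48 hr; ATP measured via CellTiter-Glo, 30 min dark incubation, luminescence.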
ALOX12 inh – blocks human arachidonate 12S-lipoxygenase; P18054; purified 12hLO, xylenol orange hydroperoxide absorbance; Potency, µM (titrated, usually from 108 µM), for the others: top-dose activity change, negative = inhibition, actives largely listed as inhibitors; hit rate 1.1% among 580,000; AID 1671190
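Purified human 12hLO (150 nM final) in 25 mM Hepes, 0.01% Triton X-100, pH 7.0 was preincubated 15 min at room temperature with compound. Then 40 uM arachidonic acid was added, 30 min. Hydroperoxide was read by Fe-XO absorbance ratio 573/405 nm.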
Starred values were filed as active, the others as inactive; ? = inconclusive; . = not tested or not shown; [ ] = remark or other dose. Hits are enriched below; roughly 15% of the tested compounds scored in any of these assays. The call rests on the fitted dose curve; in most records, active means well fitted curve in the direction sought with a large enough effect; inconclusive means small, poorly fitted or top-dose-only effect, or another doubt; inactive means no such curve, though single readings can be large; an effect the other way counts as inactive or inconclusive. On the % scale 0 is the no-effect control and ±100 the full control effect; potency means the concentration at half of the fitted maximal effect.

SMILES | VP16 counter | DT40 TDP1 CPT | RORg inh | ELG1 DNA repair | TDP1 cell noCPT | ALOX12 inh
O=c1[nH]c2ccc(Cl)cc2c(N[C@@H]2CN3CCC2CC3)c1-c1nc2ccccc2[nH]1 | . | . | . | . | . | -12%[57.4 µM]
O=C(c1ccccc1F)c1cn(CC(=O)N2CCCC2)c2ccccc12 | 6% | ? | 52% | 24% | 16µM* | 33%[57.4 µM]
O=[N+]([O-])c1ccccc1CNCCc1c[nH]c2ccccc12 | 6% | 2% | 8% | 9% | -10% | 0.56µM*
Cc1nc2cc(-c3ccc(Cl)cc3)nn2c(C)c1CCC(=O)N1CCC2(CC1)OCCO2 | . | 23µM* | . | . | 21µM* | ?
Nc1cccc(-c2cn(C[C@H]3CC4CCN3C[C@@H]4C(=O)NC3CCCCC3)nn2)c1 (stereo partly specified) | . | . | . | . | . | 75%[176 µM]
Fc1ccc(CCNCc2ccc(Cl)c(Cl)c2)cc1 | -1% | ? | -22% | 8% | -26% | ?
CCOc1ccc(/C=C2/C(=O)NC(=O)N(CCc3ccc(F)cc3)C2=O)cc1 | -12% | 6% | 14% | -3% | 9% | ?
COc1cccc(C(c2nnnn2Cc2ccccc2)N2CCC(n3c(=O)[nH]c4ccccc43)CC2)c1OC (stereo unspecified) | . | 2.6µM* | . | . | 3.3µM* | -24%
COC(=O)C1=C(c2ccc(OC(F)(F)F)cc2)C[C@@H]2CC[C@H]1N2C(=O)N1CCC(C)CC1 | . | 6.5µM* | . | 1% | 5.8µM* | 2%
O=C1Nc2ccccc2CC12CN(Cc1ccncc1)C2 | . | . | . | . | . | 6%[12.5 µM]
CCCCCn1c(=O)c(C(=O)NCc2ccccc2Cl)c(O)c2ccccc21 | ? | ? | 1%[1.91 µM] | -1% | ? | 13%
Cc1onc(-c2ccccc2Cl)c1C(=O)OCC(=O)c1ccc2c(c1)OCCO2 | -4% | ? | ? | 13µM* | 15µM* | 0%
Cc1cccc(C)c1-n1nnnc1C(C1CC1)N1CCC2(CC1)C(=O)NCN2c1ccccc1 (stereo unspecified) | . | 16µM* | . | . | 15µM* | -4%
O=[N+]([O-])/C=C/c1ccccc1 | ? | . | 17% | . | . | .
c1ccc(C2=NOC3(CCCN(Cc4ccccn4)C3)C2)cc1 (stereo unspecified) | . | . | . | . | . | -7%[6.33 µM]
ClCCN1CCN(c2ccnc3cc(Cl)ccc23)CC1 | -2% | 13µM* | -18% | 7% | 15µM* | -14%
COC(=O)C1=C(c2ccc(S(C)(=O)=O)cc2)C[C@@H]2CC[C@H]1N2C(=O)NCc1cccc2ccccc12 | . | 29µM* | . | . | . | ?
O=C(CNC(=O)OCc1ccccc1)Nc1ccc(Br)cc1C(=O)c1ccccc1Cl | -18% | ? | ? | ? | ? | -3%
CCC(C)C(=O)N[C@@H](c1ccccc1)[C@@H](O)C(=O)O[C@H]1C[C@@]2(O)[C@@H](OC(=O)c3ccccc3)C3[C@](C)(C(=O)[C@H](OC(C)=O)C(=C1C)C2(C)C)[C@@H](O)C[C@H]1OC[C@@]31OC(C)=O (stereo partly specified) | -19% | 0.029µM* | ? | -17% | 0.18µM* | 6%
CN(Cc1ccccc1)C1CCCN(C(=O)COc2ccccc2Cl)C1 (stereo unspecified) | 5% | ? | 16% | -1% | 16µM* | -1%
Cc1c(C(=O)N2CCOCC2)sc2nc(-c3ccccc3)cn12 | 3% | 1% | 38% | ? | -17% | 0%
N#Cc1cccc(-c2ccc3n(c2=O)C[C@H]2C[C@@H]3CN(C(=O)CSCC(=O)O)C2)c1 | . | . | . | . | . | 8%[176 µM]
CCCN(CCC)C(=O)C(CCC(=O)OCCCN1CCN(CCOC(=O)Cc2c(C)n(C(=O)c3ccc(Cl)cc3)c3ccc(OC)cc23)CC1)NC(=O)c1ccccc1 (stereo unspecified) | . | 13µM* | . | . | 11µM* | ?
C=CC[N+](CC#CCO)(CCCC)CCCC | . | . | . | . | . | 22%
COC[C@H]1OC(=O)c2coc3c2[C@@]1(C)C1=C(C3=O)C2CCC(=O)[C@@]2(C)C[C@H]1OC(C)=O (stereo partly specified) | ? | 1µM* | ? | . | 0.63µM* | ?
N#CN=C1SCCN1Cc1ccc(Cl)nc1 | 1% | . | 18% | . | . | .
